# Reference: PubChem BioAssay AID1491 (National Center for Advancing Translational Sciences (NCATS), 2009)
# “And” between values parts separate entries of the source, which are not always exact repeats. Equal values may be shown once. Records with an inconclusive call do not appear. A number with no mark means an inactive call. The source made the active and inactive calls. Calls come from the whole dose curve; as a rule, active = well fitted inhibition curve with a large enough effect in the main read-out, with a control signal flat; inconclusive = small, poorly fitted or top-dose-only effect, or a change in a side signal; inactive = flat fitted curve, though single readings scatter.
# Target: Neuropeptide S receptor (Homo sapiens) (UniProt Q6W5P4)
# Sequence (Q6W5P4 whole entry, looked up): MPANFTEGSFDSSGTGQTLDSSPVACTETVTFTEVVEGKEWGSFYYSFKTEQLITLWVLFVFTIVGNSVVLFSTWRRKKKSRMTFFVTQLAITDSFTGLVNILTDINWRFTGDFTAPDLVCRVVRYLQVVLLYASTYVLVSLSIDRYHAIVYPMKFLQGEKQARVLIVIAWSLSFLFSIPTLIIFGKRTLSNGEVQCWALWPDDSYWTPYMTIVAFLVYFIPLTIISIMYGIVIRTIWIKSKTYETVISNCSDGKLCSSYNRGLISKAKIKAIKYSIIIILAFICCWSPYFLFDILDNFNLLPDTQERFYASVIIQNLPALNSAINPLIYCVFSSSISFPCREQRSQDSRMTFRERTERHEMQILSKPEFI
# Experiment: Confirmation Concentration-Response Assay for Antagonists of the Neuropeptide S Receptor: cAMP Signal Transduction;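 for activity change, negative = inhibition: 0% = DMSO with NPS and full inhibition = wells lacking NPS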
# Settings: CHO-NPSR cells, cAMP TR-FRET, antagonist mode; series mostly up to 22.3 µM; activity change, negative = inhibition: at the top concentration
# Summary of the method: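 LANCE TR-FRET cAMP read-out: 665/620 nm emission ratio, with the 620 nm donor channel also reported, after 2 h RT detection. Stably transfected CHO-NPSR cells got compound titrations and 100 nM NPS in stimulation reagent for 60 min at 37C. IC50 came from Hill fits.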
# Potency is the fitted concentration of half-maximal effect.
Compound,"activity change, negative = inhibition",Potency
CCOc1ccc(N2C(=O)CC(NCCc3ccncc3)C2=O)cc1 (stereo not drawn),15%,
C=CCNC(=O)/C(C#N)=C/c1cn(-c2ccccc2)nc1-c1ccc(OC)c([N+](=O)[O-])c1,-2.43%,
CN(C)c1ccc(N=Cc2ccco2)cc1,-23%,
O=C(N1CCOCC1)C1(c2ccc(Cl)cc2)CCCC1,19.5%,
Cc1nn(C(=O)c2cccs2)c(N)c1-c1ccccc1,0.84%,
N[C@@H](Cc1cc(I)c(Oc2ccc(O)c(I)c2)c(I)c1)C(=O)O,1.71%,
Cc1cc(C)n(-c2nc(NC(C)C)nc(NC(C)C)n2)n1,-3.58%,
O=C(CCc1ccccc1)Nc1ncnc2c1C(c1ccccc1)c1c(ccc3ccccc13)O2 (stereo not drawn),,3.55 µM (active)
Cc1ccc(-c2ccc(/C=C3\C(=O)ON=C3c3ccccc3)o2)c([N+](=O)[O-])c1,,2.82 µM (active)
N=c1c2c(ccn1Cc1ccccc1)Oc1ccc3ccccc3c1C2c1ccccc1 (stereo not drawn),,2 µM (active)
Cc1cc(OCC(=O)c2ccc(Br)cc2)ccc1N1C(=O)CCC1=O,-12.9%,
O=C(CSc1cccc[n+]1[O-])Nc1ccccc1Oc1ccccc1,-6.76%,
O=C(N/N=C/c1ccc([N+](=O)[O-])o1)c1ccc(O)cc1,-3.61%,
COC(=O)c1ccc(C(=O)OC)c(NC(=O)CSc2cccc[n+]2[O-])c1,-6.2%,
CN(C)S(=O)(=O)Nc1ccccc1C(N)=O,-5.22%,
O=C1Nc2ccc(S(=O)(=O)N3CCCC3C(=O)O)c3cccc1c23 (stereo not drawn),-13.2%,
c1ccc(-c2ccc(-c3nc(-c4cccnc4)no3)cc2)cc1,-15.5%,
C(=N\Nc1nc(-c2ccccn2)nc2ccccc12)/c1ccccc1,-13%,
CCOc1ccc(-n2c(=S)sc3c(=O)[nH]c(SCC(=O)C(C)(C)C)nc32)cc1,,7.08 µM (active)

Compound,"activity change, negative = inhibition",Potency
CCOC(=O)c1cnc(-n2nc(C)cc2C)nc1Nc1ccc(C)cc1,-5.24%,
CCOC(=O)CC(=O)Nc1ncnc2c1C(c1ccccc1)c1c(ccc3ccccc13)O2 (stereo not drawn),,0.794 µM (active)
CCOC(=O)C1CCCN(c2ncnc3c2oc2ccccc23)C1 (stereo not drawn),,50.1 µM (active) and 12.6 µM (active)
O=C(O)c1cccc(Nc2ncnc3ccccc23)c1,8.17%,
Cc1cccnc1NC(=O)c1c(O)c2cccc3c2n(c1=O)CCC3,-5.87%,
C=CC1(C)CC(=O)C2(O)C(C)(O1)C(OC(C)=O)C(O)C1C(C)(C)CCC(O)C12C (stereo not drawn),6.07% [at 0.188 µM],
S=C(Nc1ccccn1)c1ccccn1,1.64%,
COc1ccc(O)c(/C=N/Nc2nc(Nc3ccccc3)nc(-n3nc(C)cc3C)n2)c1,-1.82%,
Brc1ccc(CSc2ncn[nH]2)cc1,-6.38%,
COc1cccc(C2C(C#N)=C(NC(=O)CCc3ccccc3)Oc3ccc4ccccc4c32)c1 (stereo not drawn),-10.6%,
Cc1ccc(NC(=S)NNC(C)(C)C)cc1,-2.61%,
CC(=O)c1sc(N/N=C\c2ccccc2O)nc1C,,7.08 µM (active)
N#CC1=C(NC=NCc2ccccc2)Oc2ccc3ccccc3c2C1c1ccccc1 (stereo not drawn),,1.58 µM (active)
CCC(C)n1c(=O)c(C(=O)Nc2ccccc2S(N)(=O)=O)c(O)c2ccccc21 (stereo not drawn),-13.3% [at 47.8 µM],
CC1CCCc2sc3nc(N4CCN(CCO)CC4)n4ncnc4c3c21 (stereo not drawn),17.5%,
COc1ccc(/C=C2\CCCC3C2=NN(C(=O)c2ccco2)C3c2ccc(OC)c(OC)c2)cc1OC (stereo not drawn),,inactive
CC1CCCCN1S(=O)(=O)c1ccc(C(=O)Nc2sccc2C(N)=O)cc1 (stereo not drawn),,12.6 µM (active) and 14.1 µM (active)
O=C(NCCCN1CCOCC1)c1cc2c(=O)[nH]c3ccccc3c2s1,6.75%,
CCOc1ccccc1NC1=CC(=O)CC(c2ccccc2)C1 (stereo not drawn),-1.81%,
